# This is part of a sample that, as a whole, favours compounds with a hit. Of some 83,000 tested, about 20% had one in any assay.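 Activity criterion: percent growth below 10, measured after cells in 96-well plates were exposed to a single compound concentration for 48 hours.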 A number with no mark means an inactive call. The source made the active and inactive calls.
# Tested on: KM12 colon
# Assay: NCI-60 one-dose screen, 48 h (100 = growth as untreated, 0 = no growth, -100 = all killed)
# Conditions: 10 µM unless noted
# Protocol: Growth inhibition of the KM12 human tumor cell line is measured as a screen for anti-cancer activity. Cells are grown in 96 well plates and exposed to the test compound for 48 hours. Compounds are tested at a single concentration, which is 10^-5 M for most compounds. The reported endpoint is percent growth (GI% or GIPRCNT), where numbers from 0 - 100% represent growth inhibition, and numbers from -100% - 0 represent cell death. For example, a value of 40 represents 60% growth inhibition. A value of 0 means no net growth occurred over the course of the experiment. A value of -40 indicates 40% of cells at the beginning of the experiment died by the end of the experiment. A value of -100 means all cells are dead at the end of the experiment.
# NCI-60 Human Tumor Cell Lines Screen was performed using the standard one-dose NCI protocol, which is described in more detail at https://dtp.cancer.gov/discovery_development/nci-60/default.htm.
# Compounds with GIPRCNT values below 10 were considered active. Activity score was based on GIPRCNT using the following formula: […]
# Score is 0 for GIPRCNT values of 100 or above, 50 for GIPRCNT values of 0, and 100 for GIPRCNT values of -100.
row,SMILES,growth
1,CN(C)c1ccc(/C=N/NC(=O)COc2cc(=O)n(C)c3ccccc23)cc1,109%
2,CCC(C)NCc1ccccc1 (stereo not given),100%
3,Cc1nc2ccc(C(=O)NCc3cc(C(=O)O)c(C)o3)cc2nc1C,92.3%
4,CN(C)c1ccc(C#Cc2c(F)cccc2Cl)cc1,85.4%
5,O=C1Nc2ccccc2/C1=N/N=C/c1c[nH]c2ccccc12,28.5%
6,C=C1C(=O)O[C@H]2[C@H]1CC/C(COC(=O)/C=C\C(=O)NCc1ccc(Cn3c(=O)sn(CCCI)c3=O)cc1)=C\CC[C@@]1(C)O[C@@H]21,-77% (active)
7,COc1cc(C(=O)/C=C/c2c(C(F)(F)F)nc3ccccn23)cc(OC)c1OC,-82.7% (active)
8,CCCCOc1nc2ccc(Cl)cc2cc1/C=C/C(=O)/C=C1/CC(c2cc3cc(Cl)ccc3nc2OCCCC)Nc2ccccc2N1 (stereo not given),101%
9,O=C(/C=C/C12c3ccccc3C(c3ccccc31)C1C(=O)N(c3ccccc3)C(=O)C12)c1ccc(Cl)cc1 (stereo not given),7.23% (active)
10,COc1ccc(N=c2nc3sc4cc(Cl)ccc4n3c(N)c2C#N)cc1,24.7%
11,COC(=O)/C(=C\c1ccc(OC)cc1)C(=O)N1c2ccccc2Sc2ccccc21,36.1%
12,Nc1c(C(=O)c2ccccc2)nnc2ncnn12,105%
13,COc1cc(NC(=O)c2cccc(-c3cc(=O)c4c(O)c(OC)c(OC)cc4o3)c2)cc(OC)c1OC,53.9%
14,C=C(CNCCc1ccc(O)cc1)[C@@H]1CC[C@]2(COC3CCCCO3)CC[C@]3(C)[C@H](CC[C@@H]4[C@@]5(C)CCC(N)C(C)(C)[C@@H]5CC[C@]43C)[C@@H]12 (stereo not given in full),-85.7% (active)
15,COc1ccc(-n2sc(=O)n(Cc3ccc(COC(=O)C(C)c4ccc(CC(C)C)cc4)cc3)c2=O)cc1 (stereo not given),85.8%
16,CS(=O)(=O)c1ccc(-c2nc3cc(Cl)ccc3n2CC(=O)N/N=C/c2ccc(Cl)cc2)cc1,41%
17,COc1ccc(/C=C2\COc3ccc(O)c(O)c3C2=O)c(OC)c1,45%
18,COc1cc2c(cc1OC)-c1ccc3cc4c(cc3c1N(CCN(C)C)C2)OCO4,17.1%
19,CCCCCCCCN(CCCCCCCC)C(=N)c1ccnc2ccccc12,-82.7% (active)
20,COc1cc(/C=C/C(=O)c2ccc(Nc3nc(Nc4ccccc4)nc(Nc4ccc(Cl)cc4)n3)cc2)cc(OC)c1OC,46.9%

row,SMILES,growth
1,COc1ccc(-c2nnc(SCC(=O)NC3=NN=C(c4ccccc4)CS3)o2)cc1,102%
2,CN(C)c1ccc2cc(-c3ccc(Cl)c(Cl)c3)c(N)nc2c1,28.9%
3,N=c1ccn2c(n1)OC1C(O)C(CO)OC12 (stereo not given),50.6%
4,CCC(O)(C(c1ccccc1)c1ccccn1)C(c1ccccc1)c1ccccn1 (stereo not given),106%
5,CC(=O)Nc1ccc(C(=O)/C=C/c2ccccc2)cc1,22.8%
6,CNC(=O)c1cc(Oc2ccc3nc(NC(=O)Nc4cc(C(F)(F)F)cc(C(F)(F)F)c4)sc3c2)ccn1,-14.7% (active)
7,O=C1NN(C(=O)c2ccc(O)cc2)C(c2ccccc2)=N/C1=C\c1cn(-c2ccccc2)nc1-c1ccccc1,98.1%
8,NC(=O)c1c(NC(=O)c2ccccn2)sc2c1CCC(=O)C2,6.82% (active)
9,CCCCCCCSc1ccc(C(=O)O)cc1,116%
10,Cc1nc(-c2ccccc2)cc2c(O)c(C(=O)N/N=C/c3ccc(N(C)C)cc3)[nH]c(=O)c12,82.3%
11,CC(C)(C)CC(C)(C)Nc1c(-c2ccc(-c3ccccc3)cc2)nc2cnccn12,79.9%
12,CCNCCNc1cc(-c2ccc(C#N)cc2)c(C#N)c2nc3ccccc3n12,29%
13,CC1(C)N=C(N)N=C(N)N1c1cccc(CN)c1,101%
14,O=S(=O)(NCCNc1cc(-c2c(-c3cccc(O)c3)nc3sccn23)ccn1)c1ccc(Cl)cc1,59.6%
15,Cc1ccc(O)c(C(=O)c2ccccc2Cl)c1,116%
16,COc1cc2cc(Oc3ccc(NC(=O)Nc4cc(C(F)(F)F)cc(C(F)(F)F)c4)cc3)c(C)nc2cc1OCCN1CCCCC1,-78.5% (active)
17,CCCN1CCN(c2ccc3nc(-c4ccc5nc(-c6cc(OC)c(OC)c(OC)c6)[nH]c5c4)[nH]c3c2)CC1,77%
18,C=C(C)C1CCC(=C)C2CCC3(C)OC12/C=C(/COC(C)=O)CCC3O (stereo not given),117%
19,CCCCCOC(=O)c1ccc(NC(=O)CNCC(C)C)cc1,104%
20,COc1cc2c(cc1OC)-c1ccc3cc4c(cc3c1N(CCCn1ccnc1)C2)OCO4,76.1%
